Vaccinia Venus: vaccinia inhibition (Venus reporter); actives 0.46% (n = 330,000); Vaccinia virus Venus reporter expression, fluorescence; Potency, µM (titrated, usually from 36.5 µM), for inactives: at the highest dose activity change, negative = inhibition, most hits filed as inhibitors; AID 720580; calls by dose curve; tested in A549 cells; also: potency is read from the fitted curve at half-maximal effect; nearly all actives have a fitted effect of over 30% in size
Vaccinia mCherry: vaccinia inhibition (mCherry reporter); actives 0.63% (n = 310,000); Potency, µM (doses to about 36.5 µM), inactives show at the top dose activity change, negative = inhibition, hits mostly inhibitors; Vaccinia virus mCherry reporter infection, fluorescence; AID 720579; calls by dose curve; tested in A549 cells; also: potency is read from the fitted curve at half-maximal effect; nearly all actives have a fitted effect of over 35% in size
HCV inh: blocks hepatitis C virus. Potency, µM (titrated, usually from 41.8 µM), without a hit: top-dose activity change, negative = inhibition, hits mostly inhibitors. Huh7.5.1 HCVcc-Cre infection, luciferase reporter, 44 h. actives 3.4% (n = 340,000). AID 651820; active = well fitted inhibition curve with a large enough effect; inconclusive = small, poorly fitted or top-dose-only effect, or another doubt; inactive = no such curve, though single readings can be large or run the other way; also: potency is read from the fitted curve at half-maximal effect
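A cell-based infection assay in which seeded cells (1,000 per well) receive test compound after 4 h, are inoculated with HCVcc-Cre at approximately 0.5 moi, and are incubated 44 h before luminescence detection.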
HCMV antiviral: blocks human cytomegalovirus replication. HFF cells, HCMV-luciferase reporter, 72 h; hits give low values. activity change, negative = inhibition, % at 57.5 µM. actives 4.5% (n = 410,000). AID 1259415; in the data active = activity change below about -60%; inconclusive = no clear call, values can overlap the other calls; inactive = above about -39%
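After 16 h attachment at 37C, HFF cells received test compound and HCMV-luciferase (1 PFU/cell); reporter luminescence read 72 h later, data normalized against buffer-only and known inhibitor Salinomycin.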
FMDV inh: blocks foot and mouth disease virus | Potency, µM (doses to about 57.9 µM), for the others: top-dose activity change, negative = inhibition, actives largely listed as inhibitors | FMDV antiviral cell-based qHTS | actives 1.2% (n = 410,000); calls by dose curve; tested in HEK293T cells; also: read-out not given here; potency is read from the fitted curve at half-maximal effect; nearly all actives have a fitted effect of over 45% in size
The depositor's hits bear a star; [ ] = dose if it differs, or a comment. Only some compounds are listed: those with a hit (about 7.3% of all), similar ones and a draw of the others. % is scaled to controls: 0 for no effect and ±100 for the full control effect.

`CCc1ccc(NC(=O)CN(c2ccc3c(c2)OCO3)S(=O)(=O)c2c(C)noc2C)cc1` gave Vaccinia Venus -3.0%, Vaccinia mCherry 6.7%, HCV inh 1.4%, HCMV antiviral -70.8* and FMDV inh inconclusive.
For CCOC(=O)N=Nc1c(O)n(CC(=O)OC)c2ccccc12 the results were Vaccinia Venus -12.3%, Vaccinia mCherry -5.2%, HCV inh 6.4%, HCMV antiviral 14.3 and FMDV inh -4.9%.
`COc1ccc(C2CN=NC2C(=O)c2ccccc2)cc1` (stereo unspecified) gave Vaccinia Venus -20.0%, Vaccinia mCherry -10.0%, HCV inh -25.8%, HCMV antiviral -64.4* and FMDV inh 38.8%.
Screening Cc1cc2c(c(=O)o1)[C@@]1(C(=O)N(C)c3ccccc31)C1=C(CCC1=O)O2 returned HCMV antiviral -27.7.
For COc1ccc2nc(NC(=O)C3CCN(S(=O)(=O)c4cccs4)CC3)sc2c1 the results were Vaccinia Venus inconclusive, Vaccinia mCherry inconclusive, HCV inh 10µM*, HCMV antiviral -96.6* and FMDV inh 14.1µM*.
`Cc1nc(S(=O)(=O)N2CCN(c3cccc(Cl)c3)CC2)cn1C` gave Vaccinia Venus -1.1%, Vaccinia mCherry -4.0%, HCMV antiviral -7.3 and FMDV inh -15.8%.
`COc1ccccc1CNC(=O)CSc1nc(=O)[nH]c2c1CCCC2` gave Vaccinia Venus -6.5%[7.34 µM], Vaccinia mCherry 1.9%[7.34 µM], HCMV antiviral -8.1 and FMDV inh -7.0%.
Cc1ccc(C(C)C)cc1NC(=O)Nc1ccc([N+](=O)[O-])cc1 was read as Vaccinia Venus 10µM*, Vaccinia mCherry inconclusive, HCV inh 12.6µM*, HCMV antiviral -102.1* and FMDV inh inconclusive.
CCn1ncc(C2=NOC(C(=O)NCc3ccc(Cl)cc3)C2)c1C (stereo unspecified) was read as HCV inh 10.7%, HCMV antiviral -80.8* and FMDV inh -28.0%.
`CCc1ccc(NC(=O)[C@H](C)NC(=O)C2CCN(C(=O)[C@@H](NC(=O)OC(C)(C)C)C(C)C)CC2)cc1` gave HCV inh -12.5%, HCMV antiviral -70.7* and FMDV inh 48.1%.
Cc1ccc(-c2cc(C(=O)Nc3sc4c(c3C(=O)NCc3ccco3)CCC4)[nH]n2)c(O)c1 was read as HCV inh -6.8%, HCMV antiviral -6.7 and FMDV inh 25.1µM*.
COC1=C(C)C(O)=C(C(=O)/C=C/c2ccccc2)C(=O)C1(C)C was read as Vaccinia Venus inconclusive, Vaccinia mCherry 11.2µM*, HCV inh 2.1%, HCMV antiviral -77.4* and FMDV inh -4.3%.
COc1ccccc1N1CCN(C(=O)c2[nH]c(C(F)(F)F)nc2-c2ccccc2)CC1 was read as Vaccinia Venus inconclusive, Vaccinia mCherry 0.4%, HCMV antiviral -63.8* and FMDV inh -11.0%.
CCOc1ccc(C2C3=C(Nc4nc(N)[nH]c(=O)c42)c2ccccc2C3=O)cc1 (stereo unspecified) was read as Vaccinia Venus -5.7%, Vaccinia mCherry inactive, HCV inh inconclusive, HCMV antiviral -21.9 and FMDV inh 7.2%.
c1ccc2c(c1)OCC(c1csc3ncnc(N4CCOCC4)c13)O2 (stereo unspecified) was read as Vaccinia Venus -17.9%, Vaccinia mCherry inactive, HCV inh -11.6% and HCMV antiviral -60.0*.
COc1ccc(NC(=O)N2CCC3(CC2)CCN(C(=O)c2ccco2)CC3)cc1 was read as FMDV inh 5.1%.
`Clc1cccc(-c2nc(NCc3cccnc3)c3ccccc3n2)c1` gave HCV inh 2.82µM*, HCMV antiviral -26.2 and FMDV inh -2.3%.
Cc1cc(NC(=O)c2ccc(Br)o2)ccc1NC(=O)c1ccco1 was read as Vaccinia Venus 3.8%, Vaccinia mCherry -6.1%, HCV inh -3.9%, HCMV antiviral -88.9* and FMDV inh 22.6%.
Screening Cc1c2cnn(-c3ccccc3)c(=O)c2c(C)n1CC(=O)NCc1ccccc1Br returned Vaccinia Venus -6.9%, Vaccinia mCherry -7.9%, HCMV antiviral -13.4 and FMDV inh -18.5%.
COc1ccc(-c2nc(NC(=O)c3[nH]c(C)c(C(C)=O)c3C)sc2C)cc1 was read as Vaccinia Venus -24.7%, Vaccinia mCherry -20.8%, HCV inh 1µM*, HCMV antiviral 14.1 and FMDV inh inconclusive.
Screening Cc1ccccc1NC(=O)c1ccc(F)c(S(=O)(=O)N2CCc3ccccc3C2)c1 returned Vaccinia Venus -15.0%, Vaccinia mCherry -12.0%, HCMV antiviral 10.1 and FMDV inh -24.8%.
`COc1ccc(CCNC(=O)CCc2cn(Cc3ccc(C)cc3)c3ccccc23)c(OC)c1OC` gave Vaccinia Venus -14.9%, Vaccinia mCherry -18.4%, HCMV antiviral inconclusive and FMDV inh -2.4%.
Screening CN(C)S(=O)(=O)c1ccc(C(=O)NCCOc2ccccc2)cc1 returned HCV inh 1.5%, HCMV antiviral 147.4 and FMDV inh 19.4%.
Screening CCOC(=O)c1cnc2c(Cl)cc(Cl)cc2c1Nc1ccccc1OC returned Vaccinia Venus 2.5%, Vaccinia mCherry -0.9%, HCMV antiviral 4.6 and FMDV inh -18.6%.
O=[N+]([O-])c1ccc(CN2CCCCCC2)cc1 was read as Vaccinia Venus 5.8%, Vaccinia mCherry inactive, HCV inh -3.0%, HCMV antiviral 13.0 and FMDV inh -1.7%.
Screening COc1ccc2nc3c(cc2c1)c(NC(=O)c1cccs1)nn3CC(C)C returned Vaccinia Venus inconclusive, HCV inh inconclusive, HCMV antiviral -83.5* and FMDV inh 1.5%.
COC(=O)[C@@H](Cc1c[nH]c2ccccc12)NC(=O)c1ccc2c(c1)OCO2 was read as HCV inh 15.0%, HCMV antiviral -104.6* and FMDV inh -2.4%.
For Cc1cc(N2CCN(C/C=C/c3ccccc3)CC2)n2ncnc2n1 the results were Vaccinia Venus -11.7%, Vaccinia mCherry inactive, HCV inh inconclusive and HCMV antiviral -91.3*.
Screening CC(=O)NCCNC(=O)c1nnc2n1CCN(C(=O)COc1ccccc1)C2 returned HCMV antiviral 3.2.
COc1cc2c(c(OC)c1OC)-c1ccc(SC)c(=O)cc1C(NC(=O)c1ccccc1)CC2 (stereo unspecified) was read as Vaccinia Venus inconclusive, Vaccinia mCherry -48.8%, HCV inh -21.0%, HCMV antiviral -63.4* and FMDV inh -10.1%.
Screening Cc1[nH]c2ccccc2c1C(c1c(C)[nH]c2ccccc12)c1c(C)[nH]c2ccccc12 returned Vaccinia Venus 27.1% and Vaccinia mCherry 12.6%.
Screening COC(=O)/C=C/[C@H]1CCCN1c1ccc(OC)cc1 returned HCMV antiviral -13.7.

Compound activity (PubChem)
